± gives the standard deviation of the averaged measurements. In all, about 33,000 sequences were measured (“E-score (dimensionless, -0.5 to 0.5)”: median about -0.049, highest 2% from about 0.37 on). The sample holds the highest values, similar sequences and a random draw of the others, so the mix is not that of the screen.
Each sequence was assayed on T1, PmTbr T-box DNA-binding domain (GST fusion) (assay: PBM E-score of 8-mer (E-score (dimensionless, -0.5 to 0.5)); Tbr is Tbrain of the sea star Patiria miniata (Pm) or the sea urchin Strongylocentrotus purpuratus (Sp); higher = stronger binding preference). Conditions: the construct has about 5 more residues each side.
T1 sequence: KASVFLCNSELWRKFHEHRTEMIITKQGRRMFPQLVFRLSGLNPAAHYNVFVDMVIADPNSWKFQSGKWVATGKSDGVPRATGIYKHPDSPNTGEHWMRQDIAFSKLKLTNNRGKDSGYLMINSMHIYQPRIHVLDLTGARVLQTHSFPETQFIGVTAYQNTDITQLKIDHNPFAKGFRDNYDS
Outline: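 Universal Agilent oligonucleotide arrays, made double-stranded by primer extension, were incubated with 200 nM GST-fused Tbr T-box DNA-binding domain in PBS (pH 7.5). The protein was expressed in BL21 E. coli at 20 °C and purified by glutathione affinity chromatography. After scanning and quantification, the Universal PBM Analysis Suite assigned an enrichment E-score to each ungapped 8-mer, averaged over duplicate arrays.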

Row | Sequence | PBM E-score of 8-mer
1 | AGTTGTTG | 0.195 ± 0.0086
2 | AGCACCCG | 0.252 ± 0.061
3 | ACACCCAG | 0.339 ± 0.021
4 | CTGCCACC | 0.265 ± 0.036
5 | CCACCCTC | 0.0601 ± 0.017
6 | AGGGTGAT | 0.197 ± 0.018
7 | GTGTGCGA | 0.3565 ± 0.0019
8 | TCTTGTCA | 0.207 ± 0.023
9 | AAGTGCTG | 0.283 ± 0.0071
10 | GTCAACAC | 0.427 ± 0.012
11 | AGTAACAA | 0.167 ± 0.0063
12 | CCGATCCG | -0.094 ± 0.017
13 | ATCACACG | 0.39 ± 0.0083
14 | GACCTCCC | -0.178 ± 0.0044
15 | CCAACACA | 0.241 ± 0.023
16 | AAAGGCAC | -0.0325 ± 0.013
17 | ATCTCACG | 0.294 ± 0.016
18 | ATTCGCAA | 0.298 ± 0.027
19 | AGATGTTG | 0.0167 ± 0.014
20 | CCACCTTA | 0.246 ± 0.036
21 | CGTGACGC | 0.232 ± 0.0054
22 | CGTGACAA | 0.407 ± 0.025
23 | GATATCAC | 0.331 ± 0.021

Row | Sequence | PBM E-score of 8-mer
24 | ACATCCGG | -0.0734 ± 0.061
25 | CCTAGCAA | 0.128 ± 0.069
26 | ATTGCAGC | -0.0944 ± 0.071
27 | ACTAACAA | 0.214 ± 0.032
28 | GCACCTGA | 0.391 ± 0.024
29 | ACGCAATC | -0.12 ± 0.013
30 | GTAGGTGA | 0.397 ± 0.02
31 | AACCTCAA | -0.113 ± 0.028
32 | ACCTACTG | 0.0087 ± 0.021
33 | GTAAGCTA | -0.266 ± 0.012
34 | ATCCCGCG | -0.042 ± 0.095
35 | CACACCAC | 0.406 ± 0.012
36 | AAACATTG | -0.0327 ± 0.00054
37 | CGGTGTCC | -0.00395 ± 0.072
38 | CGACACCA | 0.414 ± 0.01
39 | AAGGGTGA | 0.19 ± 0.0034
40 | ACGACACC | 0.421 ± 0.018
41 | CGTTGTTA | 0.157 ± 0.043
42 | AAGTTTCT | 0.101 ± 0.091
43 | TAGCACCA | 0.403 ± 0.015
44 | ATGTCAGA | -0.162 ± 0.069
45 | AGCGAAAA | 0.0819 ± 0.093
46 | GCACCCCC | 0.226 ± 0.047

Row | Sequence | PBM E-score of 8-mer
47 | AGGTTATG | 0.0583 ± 0.03
48 | GTGTAGAA | 0.164 ± 0.051
49 | GCACCTAA | 0.373 ± 0.016
50 | CCTAGAGG | -0.0482 ± 0.018
51 | ACCACGCG | 0.1217 ± 0.0011
52 | GCCAAGCA | -0.0191 ± 0.018
53 | ACGTGTCG | 0.385 ± 0.022
54 | AGCGGGTG | 0.308 ± 0.017
55 | GATGGTCA | -0.26 ± 0.0048
56 | ATCGCGCC | 0.368 ± 0.016
57 | GATCACAA | 0.163 ± 0.045
58 | CATTCACC | -0.0785 ± 0.054
59 | CGAGGGAG | -0.0838 ± 0.048
60 | AACACCGA | 0.234 ± 0.034
61 | CTCACACA | 0.41 ± 0.0079
62 | GGCGTGAC | 0.386 ± 0.017
63 | AAGGTGGG | 0.221 ± 0.026
64 | ACGGCCTC | -0.166 ± 0.071
65 | ACACCTGT | 0.472 ± 0.00061
66 | AACACTCG | 0.237 ± 0.037
67 | AGCGTTAA | 0.265 ± 0.06
68 | CGCGTGAC | 0.342 ± 0.0057
69 | TGCAGGAA | -0.153 ± 0.036

Row | Sequence | PBM E-score of 8-mer
70 | AGTGATAA | 0.317 ± 0.052
71 | CGAGGGCA | -0.019 ± 0.015
72 | GAACCTAC | -0.179 ± 0.00047
73 | ATTCTTTG | -0.109 ± 0.048
74 | CGCCAAGC | 0.0166 ± 0.082
75 | ACACGTGC | 0.387 ± 0.023
76 | TCGGTCCA | -0.365 ± 0.015
77 | CAAGTGTG | 0.433 ± 0.0066
78 | AACACGTC | 0.399 ± 0.021
79 | ATGTGAAC | 0.175 ± 0.039
80 | GTGCGAGA | 0.43391 ± 0.00018
81 | CGCTCGGC | -0.148 ± 0.02
82 | AACACACT | 0.229 ± 0.021
83 | AGTCACAG | 0.135 ± 0.054
84 | ACAACACC | 0.435 ± 0.023
85 | GTGTCGAA | 0.38248 ± 9.9e-05
86 | AATTGGGA | -0.0137 ± 0.033
87 | CTGACGAA | 0.0955 ± 0.048
88 | AAGGAGGC | -0.181 ± 0.009
89 | AAGAAGTC | 0.0125 ± 0.0032
90 | ACCACCCT | 0.0583 ± 0.021
91 | CTACTCGA | -0.0985 ± 0.018
92 | ATTCTCAA | 0.115 ± 0.051

Row | Sequence | PBM E-score of 8-mer
93 | AGAGGGTC | -0.202 ± 0.011
94 | GTGAGAAA | 0.458 ± 0.012
95 | CCTGACAG | 0.218 ± 0.036
96 | CTGTCAGA | 0.211 ± 0.014
97 | GGGACACC | 0.216 ± 0.077
98 | CCACTTCC | 0.0762 ± 0.022
99 | AAAAGCGG | -0.261 ± 0.1
100 | AAACCTCT | -0.362 ± 0.051
101 | CCTAATAG | -0.122 ± 0.052
102 | CGAGGTTA | 0.0486 ± 0.017
103 | CGTTGGTA | -0.0221 ± 0.009
104 | CTTTGTCC | 0.109 ± 0.0064
105 | CGTGTCCC | -0.0561 ± 0.065
106 | CGCTACCA | 0.243 ± 0.024
107 | AGGTGCAA | 0.4484 ± 0.0012
108 | CTTCGCAA | 0.336 ± 0.028
109 | CTCTTTTA | 0.105 ± 0.092
110 | TGCTCCAA | -0.162 ± 0.04
111 | AACACCTG | 0.472 ± 0.0011
112 | GACATCTC | -0.14 ± 0.016
113 | CTTCGCTC | 0.00268 ± 0.066
